Here are results for 5 compounds from PubChem BioAssay.

Experiment [1] in a line: anti-His antibody binders, primary screen, artefact control for SMM control protein annotation, biochemical, small-molecule microarray, 635 nm fluorescence (AID 1128).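 Note: score merges feature fluorescence with signal-to-noise for each printed compound spot.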 The note with it: anti-His Alexa647 antibody binding, higher = more signal.
Experiment [2] concerns Human papillomavirus type 1a E7 protein (residues 1-88). As to the kind of experiment: HPV1a E7 small-molecule binders, primary screen, biochemical, small-molecule microarray, residues 1-88, 635 nm (AID 1129). The note with it: small-molecule microarray binding, fluorescence 635 nm; higher = more signal.
In experiment [3] the target is Focal adhesion kinase 1 (Homo sapiens) (UniProt Q05397). As to the kind of experiment: small-molecule microarray binders of FAK, primary screen, biochemical, 635/667 nm fluorescence, BSA, DTT (AID 1130).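 Note: composite of spot emission at 667 nm and signal to noise over triplicate slides.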 To be noted: PTK2 binding, 635 nm fluorescence, higher = more signal.
Chain of Focal adhesion kinase 1 (Homo sapiens) (Q05397 whole entry, looked up): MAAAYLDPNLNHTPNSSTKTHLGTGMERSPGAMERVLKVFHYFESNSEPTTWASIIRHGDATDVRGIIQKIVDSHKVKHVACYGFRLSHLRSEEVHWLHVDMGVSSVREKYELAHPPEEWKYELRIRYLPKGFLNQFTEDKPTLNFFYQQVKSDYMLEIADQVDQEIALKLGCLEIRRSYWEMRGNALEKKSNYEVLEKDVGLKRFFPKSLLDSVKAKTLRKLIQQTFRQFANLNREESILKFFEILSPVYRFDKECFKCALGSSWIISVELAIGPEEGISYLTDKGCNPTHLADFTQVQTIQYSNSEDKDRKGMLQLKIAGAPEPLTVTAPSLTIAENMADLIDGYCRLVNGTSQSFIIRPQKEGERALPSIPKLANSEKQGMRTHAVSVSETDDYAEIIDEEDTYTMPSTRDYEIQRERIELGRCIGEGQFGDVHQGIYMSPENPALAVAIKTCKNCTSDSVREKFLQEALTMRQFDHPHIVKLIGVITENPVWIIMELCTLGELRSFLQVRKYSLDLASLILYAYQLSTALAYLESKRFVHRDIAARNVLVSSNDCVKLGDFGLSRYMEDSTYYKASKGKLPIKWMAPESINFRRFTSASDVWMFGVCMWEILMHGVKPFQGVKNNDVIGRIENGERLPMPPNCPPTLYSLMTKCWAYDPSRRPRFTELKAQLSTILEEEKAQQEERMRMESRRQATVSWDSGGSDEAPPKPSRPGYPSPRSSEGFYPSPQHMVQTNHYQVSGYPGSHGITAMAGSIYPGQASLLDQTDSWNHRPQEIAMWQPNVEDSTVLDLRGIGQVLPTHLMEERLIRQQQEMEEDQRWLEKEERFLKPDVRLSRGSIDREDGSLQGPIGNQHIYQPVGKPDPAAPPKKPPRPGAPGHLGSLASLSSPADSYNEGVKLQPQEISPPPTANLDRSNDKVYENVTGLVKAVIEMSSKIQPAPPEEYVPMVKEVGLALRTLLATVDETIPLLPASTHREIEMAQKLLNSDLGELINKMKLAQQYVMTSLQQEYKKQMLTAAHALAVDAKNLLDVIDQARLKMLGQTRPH
Experiment [4] relates to Fibrinogen (Alexa647-labelled). As to the kind of experiment: fibrinogen binders on compound microarrays, profiling panel, artefact control for SMM control-protein annotation, biochemical, small-molecule microarray, 635/667 nm fluorescence (AID 1131).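 Note: z-score merges 667 nm fluorescence with per-spot signal-to-noise over triplicate slides.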 The note with it: fibrinogen-A647 binding fluorescence, higher = more signal.
The target of experiment [5] is Follistatin (Homo sapiens) (UniProt P19883). As to the kind of experiment: follistatin binders on small-molecule microarrays, primary screen, biochemical, small-molecule microarray, 635/667 nm fluorescence (AID 1132). To be noted: FST binding, 635 nm fluorescence, higher = more signal.
Chain of Follistatin (Homo sapiens) (P19883 whole entry, looked up): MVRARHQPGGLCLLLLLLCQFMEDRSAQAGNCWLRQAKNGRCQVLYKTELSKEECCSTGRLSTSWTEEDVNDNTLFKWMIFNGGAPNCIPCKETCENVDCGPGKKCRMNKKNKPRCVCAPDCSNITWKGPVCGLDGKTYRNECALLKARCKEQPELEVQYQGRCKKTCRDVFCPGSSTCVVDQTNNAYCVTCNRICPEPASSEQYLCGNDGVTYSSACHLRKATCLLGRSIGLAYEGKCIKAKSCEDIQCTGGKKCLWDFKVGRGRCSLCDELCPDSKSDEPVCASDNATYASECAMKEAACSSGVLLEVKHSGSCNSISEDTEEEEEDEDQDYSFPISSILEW
Experiment [6] deals with Fibroblast growth factor 2 (Homo sapiens) (UniProt P09038). As to the kind of experiment: FGF2 binders on small-molecule microarrays, primary screen, biochemical, small-molecule microarray, 635/667 nm fluorescence (AID 1133). To be noted: small-molecule microarray binding, FGF2, fluorescence 635/667; higher = more signal.
Chain of Fibroblast growth factor 2 (Homo sapiens) (P09038 whole entry, looked up): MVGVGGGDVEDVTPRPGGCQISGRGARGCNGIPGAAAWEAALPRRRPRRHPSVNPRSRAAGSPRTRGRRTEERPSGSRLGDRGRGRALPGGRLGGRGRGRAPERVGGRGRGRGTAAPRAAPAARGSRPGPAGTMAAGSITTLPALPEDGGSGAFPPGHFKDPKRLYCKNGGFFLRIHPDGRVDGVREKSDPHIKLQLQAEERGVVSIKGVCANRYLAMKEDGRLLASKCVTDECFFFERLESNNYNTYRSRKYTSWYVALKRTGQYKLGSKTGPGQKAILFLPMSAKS
Experiment [7] can be described thus: mitochondrial membrane potential change in A549 cells, profiling panel, cell-based, JC-1 fluorescence, basal, 24 h, 100 nL (AID 1138).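 Note: A549 lung adenocarcinoma cells under basal conditions with no added stimulus; test concentration not given here.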 To be noted: higher = more signal.
The subject of another experiment is Lefty1. As to the kind of experiment: Lefty1 binders on small-molecule microarrays, primary screen, biochemical, small-molecule microarray, 635/667 nm fluorescence (AID 1139). The note with it: small-molecule microarray binding, fluorescence 635/667; higher = more signal.
Experiment [8] has as its system wheat germ agglutinin (Triticum aestivum), Alexa647-labelled. As to the kind of experiment: wheat germ agglutinin binders on compound microarrays, profiling panel, artefact control for SMM control-protein annotation, biochemical, small-molecule microarray, 635/667 nm fluorescence (AID 1140).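 Note: score merges 667 nm feature emission with signal to noise over triplicate slides.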 To be noted: WGA-A647 binding, 635 nm fluorescence, higher = more signal.
The target of experiment [9] is Luciferin 4-monooxygenase (Photinus pyralis) (UniProt P08659). As to the kind of experiment: firefly luciferase enzyme inhibitors, primary screen, biochemical, luminescence, purified enzyme, 2006 set (AID 1141).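 Note: cell-free assay with purified firefly luciferase at 100 ng per well in PBS; test concentration not given here.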 The note with it: SteadyGlo luminescence, 30 min, higher = more signal, called active from +8 up or from −8 down.
Chain of Luciferin 4-monooxygenase (Photinus pyralis) (P08659 whole entry, looked up): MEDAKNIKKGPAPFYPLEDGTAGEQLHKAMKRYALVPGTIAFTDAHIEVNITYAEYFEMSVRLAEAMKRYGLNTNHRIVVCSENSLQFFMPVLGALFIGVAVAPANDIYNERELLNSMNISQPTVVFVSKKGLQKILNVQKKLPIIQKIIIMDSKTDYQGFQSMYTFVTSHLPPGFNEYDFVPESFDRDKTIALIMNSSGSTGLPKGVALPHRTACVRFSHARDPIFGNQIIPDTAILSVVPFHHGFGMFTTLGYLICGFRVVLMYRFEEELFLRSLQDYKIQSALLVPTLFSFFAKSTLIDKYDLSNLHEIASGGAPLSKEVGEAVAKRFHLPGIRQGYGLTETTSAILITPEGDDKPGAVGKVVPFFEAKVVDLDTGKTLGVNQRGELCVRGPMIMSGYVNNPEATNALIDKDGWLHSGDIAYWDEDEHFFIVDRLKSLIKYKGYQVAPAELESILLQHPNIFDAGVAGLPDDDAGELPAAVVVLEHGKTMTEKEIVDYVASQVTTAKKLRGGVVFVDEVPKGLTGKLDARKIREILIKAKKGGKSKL
Experiment [10] relates to Wnt5a (protein binding on small-molecule microarray). As to the kind of experiment: Wnt5a binders on small-molecule microarray, primary screen, biophysical, 635/667 nm fluorescence (AID 1142).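 Note: fluorescence read at 667 nm with signal to noise per printed feature.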 The note with it: 635 nm fluorescence, higher = more signal.
The nature of experiment [11]: cell viability in Huh7 cells, primary screen, cytotoxicity control for HCV replication inhibitor project, CellTiter-Glo luminescence, basal, 48 h (AID 1143).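 Note: Huh7 hepatoma cells carrying a hepatitis C replication reporter with no stimulus; test concentration not given here.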 To be noted: Huh7 HCV replicon, higher = more signal, called active from +8 up or from −8 down. In general terms: ATP-based viability assays read luminescence as a measure of living cells.
A short description of experiment [12]: P. aeruginosa biofilm formation inhibitors, primary screen, PAO1 strain, BacTiter-Glo luminescence, LB-PBS (AID 1144). To be noted: 12 h, higher = more signal.
Experiment [13] can be described thus: CREB reporter modulators without forskolin, primary screen, cell-based, PC12, CRE-LacZ reporter, unstimulated (AID 1145). To be noted: no forskolin, luminescence, 4.5 h, higher = more signal, called active from +8 up or from −8 down.
Experiment [14] is described as follows: CREB reporter modulators under forskolin, primary screen, cell-based, PC12, CRE-LacZ reporter, forskolin-stimulated (AID 1146).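 Note: PC12 cells with 6xCRE LacZ reporter stimulated by forskolin 10 µM; beta-galactosidase reporter signal reflecting CREB driven transcription.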 To be noted: luminescence, 4.5 h, higher = more signal, called active from +8 up or from −8 down.
In experiment [15] the target is Streptavidin (Streptomyces avidinii) (UniProt P22629). As to the kind of experiment: streptavidin binders on small-molecule microarray, primary screen, artefact control for SMM compound annotation, biophysical, 635/667 nm fluorescence (AID 1147).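 Note: signal reflects streptavidin binding to arrayed compounds as a control protein.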 The note with it: streptavidin binding, higher = more signal.
Chain of Streptavidin (Streptomyces avidinii) (P22629 whole entry, looked up): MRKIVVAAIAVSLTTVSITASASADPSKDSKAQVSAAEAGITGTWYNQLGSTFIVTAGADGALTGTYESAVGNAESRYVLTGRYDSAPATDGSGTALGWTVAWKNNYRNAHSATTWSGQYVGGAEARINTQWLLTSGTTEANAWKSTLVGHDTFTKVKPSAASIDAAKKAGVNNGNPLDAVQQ
Experiment [16] in a line: small-molecule binders of probe aInhba, primary screen, biochemical, small-molecule microarray, 635/667 nm fluorescence (AID 1148).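 Note: score merges 667nm spot fluorescence with signal-to-noise for antibody binding to printed compounds.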 To be noted: higher = more signal.
The target in experiment [17] is Torsin-1A (Homo sapiens) (UniProt O14656). As to the kind of experiment: torsin A binders from cell lysate, primary screen, small-molecule microarray, wild-type, 635/667 nm (AID 1149). To be noted: COS7 hTOR1A-WT lysate, 635 nm fluorescence, higher = more signal.
Chain of Torsin-1A (Homo sapiens) (O14656 whole entry, looked up): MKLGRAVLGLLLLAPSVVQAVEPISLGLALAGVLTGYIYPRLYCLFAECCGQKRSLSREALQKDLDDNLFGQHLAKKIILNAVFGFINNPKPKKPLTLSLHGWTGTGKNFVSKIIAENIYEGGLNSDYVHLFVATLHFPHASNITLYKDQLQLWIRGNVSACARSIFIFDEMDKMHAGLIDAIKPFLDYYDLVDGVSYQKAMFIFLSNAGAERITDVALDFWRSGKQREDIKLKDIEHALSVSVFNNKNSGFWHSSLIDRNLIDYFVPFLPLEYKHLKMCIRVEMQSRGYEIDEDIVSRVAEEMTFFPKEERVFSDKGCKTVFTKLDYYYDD
The target is the same in experiment [18]. As to the kind of experiment: small-molecule binders of mutant TOR1A in lysate, primary screen, cell lysate, small-molecule microarray, COS7 lysate, 635/667 nm fluorescence (AID 1150).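 Note: score pools 667 nm emission and signal to noise measuring lysate protein binding.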 To be noted: COS7 hTOR1A mutant lysate, 635 nm fluorescence, higher = more signal.
Experiment [19] has as its system Sonic hedgehog protein (Shh). As to the kind of experiment: small-molecule binders of Shh protein, primary screen, biochemical, small-molecule microarray, 635/667 nm fluorescence (AID 1151).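 Note: Shh protein binding to compounds spotted on small-molecule microarray slides; score combines spot fluorescence intensity with signal-to-noise across triplicate slides.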 The note with it: small-molecule microarray binding, 635 nm fluorescence; higher = more signal.

Calls of active or inactive are those of the source. Unless noted, the rule behind the calls is not given here.

On to `CN1C2C=C(CCCO)C(C3C(=O)N(C(N)=O)C(=O)C32)C1c1ccc(CN2CCCC2)cc1` (stereo not given), for which the composite z-score in [1] was 0.161; in experiment [2] it was -0.697; in experiment [3] it was -0.311; in experiment [4], -0.929; in experiment [5], -0.0168; in [6] it was 0.0692. The composite z-score in the experiment with Lefty1 was -0.484; in experiment [8], -0.0816; in [10], 0.269; in experiment [15], -0.411; in experiment [16] it was -0.299; in the experiment with Torsin-1A (Homo sapiens) [17] it was -0.14. Besides, the results for the composite z-score (with Torsin-1A (Homo sapiens) [18]; in [19]) were -0.266 and -0.138, respectively. Further, the z-score was -0.637 in experiment [7]; 0.73 (inactive) in experiment [9]; 1.23 (inactive) in experiment [11]; -0.938 (inactive) in experiment [12]; -0.83 (inactive) in experiment [13]; 1.31 (inactive) in experiment [14].
For `CN(C)CCCNC(=O)[C@@]1(c2ccc([N+](=O)[O-])cc2)CC(=O)N(C2CCCCC2)[C@@H]1c1ccc(CO)cc1`, the composite z-score is -0.0406 in [1]; 0.108 in [2]; -0.221 in experiment [3]; 0.874 in [4]; 0.928 in experiment [5]; -0.209 in experiment [6]. Also, the composite z-score in the experiment on Lefty1 was 0.401; in [8], -0.0351; in experiment [10], -0.217; in experiment [15], 0.494; in experiment [16], 0.0342; with Torsin-1A (Homo sapiens) [17] it was -0.485. Further, the composite z-score with Torsin-1A (Homo sapiens) [18] is -0.161; in [19], 0.371. Moreover, the z-score in [7] is 1.22; in [9] it was -0.0244 (inactive); in [11] it was -0.406 (inactive); in experiment [12], 0.382 (inactive); in [13], 0.234 (inactive); in experiment [14] it was -0.342 (inactive).
For `C=C(CCCC)C(=O)CC[C@H](OC(C)=O)c1cccc(OCCO)c1`, the composite z-score in [1] was -0.393; in experiment [2] it was -0.755; in experiment [3], 0.5; in experiment [4], -1.29; in experiment [5], -0.732; in experiment [6], -0.546. The composite z-score was -0.492 in the experiment on Lefty1; -0.881 in [8]; -0.247 in experiment [10]; -0.613 in experiment [15]; -0.183 in experiment [16]; -0.576 in the experiment with Torsin-1A (Homo sapiens) [17]. In addition, the composite z-score in the experiment with Torsin-1A (Homo sapiens) [18] was -0.132; in experiment [19] it was 0.103. Besides, the z-score in [7] was -0.299; in experiment [9], 0.0336 (inactive); in experiment [11] it was -3.51 (inactive); in [12], 0.428 (inactive); in experiment [13], 0.914 (inactive); in experiment [14], -0.057 (inactive).
For the compound `C[N+](C)(C)CCCCNC(=O)[C@H]1C[C@H]2C(=O)N[C@@H](Cc3ccccc3)C(=O)N2[C@H]1c1ccc(O)cc1`, the composite z-score in experiment [1] is 1.94; in [2] it was -0.304; in experiment [3], -0.452; in experiment [4], 0.451; in experiment [5] it was 1.34; in experiment [6] it was 0.971. Also, the composite z-score with Lefty1 is 0.985; in experiment [8], 0.496; in [10], 0.134; in [15], -0.455; in [16] it was 0.106; with Torsin-1A (Homo sapiens) [17] it was 0.81. Further, the composite z-score with Torsin-1A (Homo sapiens) [18] was 0.513; in experiment [19] it was 2.04. The z-score in experiment [7] is 0.079; in experiment [9], -1.27 (inactive); in experiment [11] it was 0.0641 (inactive); in [12] it was 0.0228 (inactive); in [13] it was 0.143 (inactive); in [14], 0.465 (inactive).
As for `COC(=O)[C@@]1(Cc2ccccc2)[C@H]2c3cc(C(=O)N4CCCC4)n(Cc4nc5ccccc5[nH]4)c3C[C@H]2CN1C(=O)c1ccccc1`, the composite z-score in [1] is 2.51; in experiment [2], 1.24; in [3] it was 1.22; in [4] it was 0.656; in experiment [5] it was 1.11; in experiment [6] it was -0.297. Also, the composite z-score with Lefty1 is -0.931; in experiment [8], 0.726; in experiment [10], 0.0972; in [15], 1.51; in experiment [16] it was 0.427; with Torsin-1A (Homo sapiens) [17], 0.746. Also, the composite z-score was 1.24 with Torsin-1A (Homo sapiens) [18] and -0.105 in experiment [19]. Moreover, the z-score in experiment [7] was 1.05; in [9], 1.5 (inactive); in experiment [11], -2.97 (inactive); in [12], -0.509 (inactive); in experiment [13], 0.773 (inactive); in experiment [14], 1.46 (inactive).
